In PubChem BioAssay (NCI):
Values joined by “and” are separate entries in the source; they are usually repeats but may differ in a detail not shown here. Equal values may be shown once. Compounds without any hit were thinned out: in the full panel of roughly 83,000, 20% have a hit.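 Each cell line was grown in a 96-well plate and treated with one concentration of compound for 48 hours. Values below 10 were considered active.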 Unmarked numbers belong to inactive results. Active and inactive are the calls of the source.

Legend:
Experiment in all cases: NCI-60 one-dose screen, 48 h (100 = growth as untreated, 0 = no growth, -100 = all killed)
Conditions in all cases: 10 µM
T-47D breast = system: T-47D breast
BT-549 breast = system: BT-549 breast
MDA-MB-435 melanoma = system: MDA-MB-435 melanoma
SW-620 colon = system: SW-620 colon
MCF7 breast = system: MCF7 breast
HCT-116 colon = system: HCT-116 colon
HCC-2998 colon = system: HCC-2998 colon
KM12 colon = system: KM12 colon
MDA-MB-468 breast = system: MDA-MB-468 breast

Compound	growth (T-47D breast)	growth (BT-549 breast)	growth (MDA-MB-435 melanoma)	growth (SW-620 colon)	growth (MCF7 breast)	growth (HCT-116 colon)	growth (HCC-2998 colon)	growth (KM12 colon)	growth (MDA-MB-468 breast)
O=C(c1ccc(-n2c(=O)[nH]c3ccccc3c2=O)cc1)N1CCOCC1	99.7%	75.6%	102%	97.1%	101%	99.2%	116%	114%	94.7%
CCOC(=O)C1=C(N)N(c2ccc(C)cc2)C2=C(C(=O)CC(C)(C)C2)C1c1ccccc1OC (configuration not stated)	97.8%	95.7%	111%	105%	93.5%	103%	106%	108%	101%
CCOC(=O)C1=C(N)N(c2ccc(Cl)cc2)C2=C(C(=O)CC(C)(C)C2)C1c1ccc(N2CCOCC2)cc1 (configuration not stated)	90.8%	23.8%	101%	107%	93.2%	99.2%	103%	107%	84.2%
CCOC(=O)c1sc(N/N=C(\C)c2ccc3c(c2)Nc2ccccc2S3)nc1C	8.5% (active)	48.1%	34.5%	20.3%	-2.84% (active)	23.4%	3.51% (active)	7.04% (active)	8.47% (active)
O=c1[nH]c2ccccc2cc1CSc1ccc(Nc2nccc(-c3ccc(Cl)cc3)n2)cc1	-10.3% (active)	-5.03% (active)	9.58% (active)	2.67% (active)	-5.81% (active)	-38.6% (active)	14.6%	23%	-67.5% (active)
CC[C@]12C=CCN3CC[C@@]4(c5cc(C#CCNc6ccc(C)c(Nc7nccc(-c8cccnc8)n7)c6)c(OC)cc5N(C)[C@H]4[C@@](O)(C(=O)OC)[C@@H]1OC(C)=O)C32 (some centres not stated)	45.5%	-3.24% (active)	34%	50%	21.7%	27.2%	41.2%	44.9%	1.75% (active)
O=C(CS(=O)(=O)c1oc(-c2ccc(Cl)cc2)nc1S(=O)(=O)c1ccc(Cl)cc1)N1CCOCC1	-50.2% (active)	52.4%	47%	-18.3% (active)	11.3%	4.36% (active)	51%	55.8%	-4.97% (active)
CS(=O)(=O)Nc1ccc(-c2ccc3c(c2)ncn3-c2ccc(NC(=O)Nc3ccc(Br)cc3)cc2)cc1	-8.48% (active)	-36.5% (active)	-18% (active)	1.27% (active)	-35.1% (active)	2.46% (active)	18%	2.79% (active)	-10.7% (active)
CCN1CCN(Cc2ccc(NC(=O)c3cccc(-n4cc(-c5ccc(NC(C)=O)nc5)nn4)c3)cc2C(F)(F)F)CC1	100%	144%	-39.8% (active)	109%	70.4%	86.3%	115%	22.9%	74%
COc1cccc2nc(Nc3ccc(F)c(NC(=O)c4ccc(CN5CCN(C)CC5)c(C(F)(F)F)c4)c3)ccc12	22%	82.6%	-69.3% (active)	-63% (active)	-61.3% (active)	1.84% (active)	-94.5% (active)	-22.2% (active)	-48.9% (active)
O=C(NO)c1ccc(Cn2ccc3c(NCc4ccccc4)ncnc32)cc1	-16.8% (active)	-22% (active)	-26.5% (active)	-64.8% (active)	9.85% (active)	-7.75% (active)	-3.05% (active)	11.9%	-18.6% (active)
CC(C)c1ccc(C(=O)Nc2sc3c(c2C(N)=O)CCC(=O)C3=O)cc1	80.3%	107%	91.4%	105%	79.3%	91.9%	119%	98.6%	94.8%
CC(=O)Nc1ccc(-c2cn(-c3cccc(C(=O)Nc4cccc(OC(F)(F)F)c4)c3)nn2)cn1	93.2%	96.7%	61.4%	90.1%	70.1%	88.6%	110%	30.1%	86.7%
Cc1ccc(CSc2nc(Cl)c(C#N)c(-c3ccc(F)cc3)n2)cc1	31.3%	56.4%	99.7%	62.8%	72.9%	59.3%	87.8%	72.2%	80.3%
O=C(Cc1ccc2c(c1)CN(C1CCC(=O)NC1=O)C2=O)NCc1cccc2ccccc12 (configuration not stated)	-4.86% (active)	-52.8% (active)	-15.1% (active)	5.07% (active)	1.22% (active)	9.59% (active)	-48.6% (active)	-7.26% (active)	-69.2% (active)
O=c1oc2ccccc2cc1-c1csc(N=Nc2c(O)[nH]c3ccc(Br)cc23)n1	89.1%	62.9%	102%	104%	80.7%	64.1%	96.3%	99.9%	95.2% and 64.3%
COc1ccc(OC)c(-c2cc(-c3c[nH]c4ccccc34)nc(N)c2C#N)c1	0.648% (active)	-25.4% (active)	-5.04% (active)	6.61% (active)	3.84% (active)	-45.8% (active)	-37.1% (active)	-27.6% (active)	-9.53% (active)
O=C1Nc2cc(-c3ccc(NC(=O)c4cccc([N+](=O)[O-])c4)cc3)ccc2/C1=C/c1ccc[nH]1	27.5%	120%	105%	79.8%	2.65% (active)	103%	62.2%	14.5%	-10.9% (active)
Cc1ccc(-c2cc(-c3cc4ccccc4nc3Cl)[nH]c(=S)n2)cc1	57.3%	7.67% (active)	-1.81% (active)	78.4%	47.5%	64.5%	77.3%	61.6%	11.7%
Cc1nc2c(cnn2-c2ccccc2)c(=O)n1-c1ccc(NC(=O)c2ccc(F)cc2)cc1	18%	46%	53.8%	76.5%	35.8%	48.3%	79.9%	64.1%	14.5%
O=c1c2ccccc2nc(COc2ccccc2)n1/N=C/c1ccc(F)cc1	57.4%	94.7%	86.2%	93.2%	80.4%	75.3%	104%	93.5%	78%
O=c1[nH]n(C(=S)N/N=C/c2ccc(F)cc2)c(=O)c2ccccc12	58.7%	70.1%	84.5%	30.4%	15.9%	-66% (active)	92.9%	36.2%	57.7%
CN1CCN(c2ccc(Nc3nc(NCCCNC(=O)c4ccc(F)cc4)c4sccc4n3)cc2)CC1	51.5%	108%	51.1%	58.3%	31%	33.5%	66.4%	53.7%	59.1%
COc1cc(/C=C/C(=O)c2ccc(S(=O)(=O)NCCNc3nc(Nc4ccc(F)cc4)nc(N(C)C)n3)cc2)cc(OC)c1OC	26.2%	-9.95% (active)	-24.8% (active)	1.12% (active)	-76.1% (active)	-69.6% (active)	-99% (active)	-81.1% (active)	-50.5% (active)
C=C[C@H]1[C@H](O[C@@H]2OC(CO)[C@@H](O)[C@H](O)C2OC(=O)c2c(O)cc(O)cc2-c2cccc(O)c2)OC=C2C(=O)OCC[C@H]21 (some centres not stated)	99.3%	94.8%	102%	105%	93.5%	94.4%	106%	103%	96.5%
CCCCCCCCCCCCCCCCCCCC(=O)NCCc1c[nH]c2ccc(OC(=O)NOCCOCCOCCOCCOCCOCCOCCOCCOCCOCCOCCOCCOCCOCCOCCOCCOCCOCCOCCOCCOCCOCCOC)cc12	-8.69% (active)	-12.7% (active)	17.2%	26.6%	-12.3% (active)	-21.7% (active)	-2.45% (active)	14.9%	-14.7% (active)
O=C(NO)c1ccc(CNC(=O)[C@H]2Cc3c([nH]c4ccccc34)[C@H](c3ccccc3)N2)cc1	-17.7% (active)	55.4%	5.21% (active)	-43.7% (active)	14.4%	10.1%	16.9%	31.1%	-6.19% (active)
CC(=O)Nc1ccc(-c2cn(-c3cccc(C(=O)Nc4ccc(F)c(C(F)(F)F)c4)c3)nn2)cn1	88.2%	103%	59.7%	-8.11% (active)	4.2% (active)	14.7%	62%	28.4%	42.8%
